# From PubChem BioAssay
# Beta apoptosis: blocks beta cell apoptosis | actives 0.8% (n = 300,000) | INS-1E cytokine-induced death, ATP luminescence, 48 h; percent of positive-control rescue, neutral wells zero | AID 435005 | protection from apoptosis, % (no concentration beside the values);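 active means Every replicate reaches about 75%, or at least half do and their mean reaches it too, limit read from the data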;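 further: 0% = cytokine-treated negative control wells and 100% = positive control rescue; higher means more ATP so stronger rescue from cytokine killing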
# Gli-Sufu block: Gli-Sufu pathway antagonism; Sufu-KO-LIGHT fibroblasts, Gli luciferase reporter luminescence; actives 0.74% (n = 340,000); inhibition, % at 5 µM;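 active means inhibition above about 55%, limit read from the data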;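 further: 0% = DMSO-treated cells and 100% = wells with medium but no cells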
# CSC inhib: blocks cancer stem cells | cancer stem cell-like cells viability, luminescence | inhibition, % at 7.5 µM | AID 2717 | actives 1.1% (n = 300,000); in the data active means inhibition above about 75%; tested in HMLE shEcad cells
# Shn3 inh set2: inhibitors of Schnurri-3 3'UTR reporter in osteoblasts; Clone20 osteoblast Shn3 3'UTR firefly luciferase, 24 h; inhibition, % at 12.5 µM; actives 0.52% (n = 360,000);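 active means mean inhibition of at least 75% with every replicate also reaching 75%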;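 further: 0% = median of neutral control wells and 100% = pilot-screen positive control compound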
# Mdm2-MdmX inh: human Mdm2/MdmX binding inhibition | O15151+Q00987 | SaOS-2 split-luciferase Mdm2/MdmX complementation, luminescence | inhibition, % at 8 µM | actives 3% (n = 330,000);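 active means inhibition of at least 50% at 8 µM in the primary screen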
# Target sequence (O15151 whole entry, looked up): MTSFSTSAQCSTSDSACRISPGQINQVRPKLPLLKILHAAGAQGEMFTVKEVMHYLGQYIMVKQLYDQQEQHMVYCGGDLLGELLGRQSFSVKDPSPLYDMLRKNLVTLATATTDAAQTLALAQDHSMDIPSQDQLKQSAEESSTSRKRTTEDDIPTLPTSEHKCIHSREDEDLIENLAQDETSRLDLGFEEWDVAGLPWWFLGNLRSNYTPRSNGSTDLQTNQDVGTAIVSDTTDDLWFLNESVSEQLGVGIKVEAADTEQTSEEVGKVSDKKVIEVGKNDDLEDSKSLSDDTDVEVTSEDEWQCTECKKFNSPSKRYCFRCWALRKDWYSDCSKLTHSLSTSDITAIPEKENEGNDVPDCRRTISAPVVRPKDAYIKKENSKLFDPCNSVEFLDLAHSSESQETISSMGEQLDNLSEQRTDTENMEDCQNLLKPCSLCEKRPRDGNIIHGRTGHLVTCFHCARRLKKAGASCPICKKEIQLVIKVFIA
# Target sequence (Q00987 whole entry, looked up): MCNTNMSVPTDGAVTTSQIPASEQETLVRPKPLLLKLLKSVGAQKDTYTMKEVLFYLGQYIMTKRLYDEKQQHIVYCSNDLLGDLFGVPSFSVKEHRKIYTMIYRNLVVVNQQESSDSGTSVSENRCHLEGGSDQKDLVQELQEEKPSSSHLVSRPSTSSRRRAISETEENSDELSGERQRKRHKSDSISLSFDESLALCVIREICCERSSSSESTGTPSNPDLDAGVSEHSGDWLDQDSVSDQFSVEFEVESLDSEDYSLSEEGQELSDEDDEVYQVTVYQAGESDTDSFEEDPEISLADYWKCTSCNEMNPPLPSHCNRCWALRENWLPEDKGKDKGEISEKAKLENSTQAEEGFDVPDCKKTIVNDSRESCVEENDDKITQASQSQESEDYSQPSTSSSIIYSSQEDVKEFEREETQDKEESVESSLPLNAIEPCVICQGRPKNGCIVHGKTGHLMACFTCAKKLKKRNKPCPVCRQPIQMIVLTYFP
# PAX8 inh HTS: inhibitors of PAX8 transcriptional activity in RMG-I cells; RMG-I TPO-luciferase reporter, SteadyGlo, 24 h; inhibition, % at 12.6 µM; actives 1.2% (n = 360,000);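 active means mean replicate inhibition at least 60% with every replicate also reaching 60%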;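 further: luciferase light reporting Pax8 driven TPO promoter activity; plate controls were median of neutral control wells for no effect and mitoxantrone controls for full effect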
# Starred values were filed as active, the others as inactive; · = no result given. Shown are actives, neighbours in structure and some others; about 4% of the full set was active somewhere.
SMILES,Beta apoptosis,Gli-Sufu block,CSC inhib,Shn3 inh set2,Mdm2-MdmX inh,PAX8 inh HTS
Cc1cccc(OCC(=O)Nc2ccc(S(=O)(=O)N3CCCC3)cc2)c1,-0.8,-13.3,0.3,4.3,-7.2,·
O=C(c1ccc([N+](=O)[O-])s1)N1CCN(c2cccc(Cl)c2)CC1,91.9*,34.2,37.2,-15.3,-9.9,7.4
COc1ccc(S(=O)(=O)N2C[C@@H](O)COC[C@H]3O[C@@H](CC(=O)NCCCN4CCOCC4)CC[C@@H]32)cc1,·,·,·,·,·,-10.9
C[C@@H]1CN([C@H](C)CO)C(=O)c2cc(NC(=O)Cc3ccccc3)ccc2O[C@@H](C)CCCCO[C@H]1CN(C)Cc1ccc(C(F)(F)F)cc1,·,·,·,·,·,79.7*
O=C1CC(c2ccccc2)CC(O)=C1C=NCc1ccccc1 (stereo not drawn),5.0,2.7,-6.3,-12.1,-1.8,·
C[C@H](CO)N1C[C@H](C)[C@H](CN(C)Cc2ccc(C(=O)O)cc2)Oc2ccc(NC(=O)Cc3ccccc3)cc2CC1=O,·,·,·,·,·,-2.9
O=C(Nc1ccc2c(c1)OCO2)c1ccccn1,11.4,-56.6,·,-40.1,-57.0,-186.5
CNC(=O)C12CC3CC(CC(Cl)(C3)C1)C2,-4.3,-0.3,-3.9,-15.9,-3.7,-4.7
COc1ccc(/C=C2\SC(=N)N(c3nccs3)C2=O)cc1OC,58.4,-7.4,77.4*,9.1,17.5,22.4
COc1ccc(CN(C)C[C@@H]2OCCCC[C@H](C)Oc3ccc(NC(=O)Nc4ccc(C(F)(F)F)cc4)cc3C(=O)N([C@H](C)CO)C[C@H]2C)cc1,·,·,·,·,·,103.6*
O=C(C[C@H]1C=C[C@@H](NS(=O)(=O)c2ccc(F)cc2)[C@@H](CO)O1)NCCc1ccncc1,·,·,·,·,·,-32.5
CCC(=O)Nc1cccc(-c2ccc(N3CCC(C)CC3)nn2)c1,8.4,-25.4,6.5,3.5,-52.5,18.2
O=c1ccc2ccccc2c2ccccc12,·,·,·,60.2,·,88.4*
C[C@@H]1CN([C@H](C)CO)C(=O)c2cccc(NC(=O)c3cnccn3)c2O[C@H]1CN(C)Cc1ccc2c(c1)OCO2,·,·,·,·,·,0.3
C[C@H](CO)N1C[C@H](C)[C@@H](CN(C)S(=O)(=O)c2ccc(F)cc2)Oc2ccc(NC(=O)Nc3ccc(C(F)(F)F)cc3)cc2CC1=O,·,·,·,·,·,-31.0
Cc1ccc(S(=O)(=O)Nc2ccc3c(c2)C(=O)N([C@@H](C)CO)C[C@@H](C)[C@@H](CN(C)S(C)(=O)=O)OCCCC[C@@H](C)O3)cc1,·,·,·,·,·,-16.9
CCCNC(=O)[C@@H]1[C@@H](CO)[C@@H]2Cn3c(cccc3=O)[C@@H]2N1CC1CC1,·,·,·,·,·,1.7
CC(=O)Nc1ccc(C(=O)Nc2nc(-c3ccccn3)cs2)cc1,16.3,4.1,16.9,-22.1,26.0,0.3
COc1cc(/C=N/NC(=O)c2ccc(CN(C)S(=O)(=O)c3ccc(C)cc3)cc2)ccc1O,7.8,5.2,78.3*,-16.2,18.2,-16.9
CCCCC(=O)NC(c1ccc(OC)cc1)c1ccc2cccnc2c1O (stereo not drawn),·,·,·,90.6*,·,70.9*
O=C(Cc1ccncc1)NCC[C@H]1CC[C@H](NS(=O)(=O)c2ccccc2Cl)[C@@H](CO)O1,·,·,·,·,·,-0.1
CCOc1cc(/C=C2\C(=O)N(c3nc(-c4ccc(Br)cc4)cs3)N=C2c2ccccc2)ccc1O,·,0.2,99.1*,-5.2,10.6,·
COc1ccc(S(=O)(=O)N2CCCCN3[C@H](CO)[C@H](c4ccc(C#CCC(C)C)cc4)[C@H]3C2)cc1,·,·,·,·,·,20.6
COc1cc2cc(C)c3nnc(SCC(=O)Nc4cc(C)on4)n3c2cc1OC,-5.8,3.5,11.3,10.5,5.2,-7.3
Cc1ccccc1S(=O)(=O)N1[C@H](CO)[C@@H](c2ccc(C#CC3CC3)cc2)[C@@H]1C#N,·,·,·,·,·,64.4*
SMILES,Beta apoptosis,Gli-Sufu block,CSC inhib,Shn3 inh set2,Mdm2-MdmX inh,PAX8 inh HTS
C[C@@H]1CN([C@@H](C)CO)C(=O)Cc2cc(NC(=O)c3ccncc3)ccc2O[C@@H]1CN(C)S(=O)(=O)c1ccccc1,·,·,·,·,·,-2.7
CCCC(=O)Nc1ccc2c(c1)C(=O)N(C)C[C@H](OC)[C@@H](C)CN(C(=O)c1ccncc1)[C@H](C)CO2,·,·,·,·,·,3.4
C[C@@H]1CN([C@@H](C)CO)S(=O)(=O)c2ccc(C3=CCCCC3)cc2O[C@@H]1CN(C)C(=O)C1CCOCC1,·,·,·,·,·,8.4
C[C@H](CO)N1C[C@H](C)[C@H](CN(C)Cc2ccc(-c3ccccc3)cc2)Oc2ccc(NC(=O)NC3CCCCC3)cc2CC1=O,·,·,·,·,·,16.2
CO[C@@H]1CN(C)C(=O)c2ccc(NC(=O)NC3CCCCC3)cc2OC[C@@H](C)NC[C@H]1C,·,·,·,·,·,8.1
O=C(C1CCCC1)N1[C@H](CO)[C@H](c2ccccc2)C12CN(CCC(F)(F)F)C2,·,·,·,·,·,-6.7
Cc1cc(C(=O)NNCc2ccccc2)no1,·,-8.7,-5.1,-27.5,7.8,-5.0
Cc1cc(C)cc(N2C(=O)C=CC2=O)c1,·,-3.6,·,94.2*,·,36.9
C[C@@H](NC(=O)C[C@@H]1CC[C@H]2[C@@H](COC[C@@H](O)CN2C(=O)Nc2cccc(Cl)c2)O1)c1ccccc1,·,·,·,·,·,-33.4
Cc1ccc(/C=C\c2nccc3c2[nH]c2ccccc23)cc1,4.6,-33.3,83.2*,-39.2,23.7,-21.2
CCN(c1ccccc1)S(=O)(=O)c1ccc(Cl)c(NC(=O)COC(=O)c2ccc(O)cc2)c1,1.0,-7.5,-0.5,-11.3,14.9,-14.9
O=[N+]([O-])c1cccc(-c2cn3nc(-c4ccccc4)c(-c4ccccc4)nc3n2)c1,97.9*,5.6,-3.9,-23.5,5.5,1.5
CCCCOc1ccc(C(=O)CCN2CCOCC2)cc1,3.1,-10.2,-1.3,11.7,9.2,69.0*
COc1cc(C=C2C(=O)C=CC2=O)ccc1O,·,·,·,·,·,106.0*
O=C(Nc1ccc(-c2noc(-c3cccs3)n2)cc1)c1cccnc1,98.8*,-73.9,15.7,-13.6,-72.7,·
COc1cccc(C(=O)Nc2ccc3c(c2)C(=O)N(C)C[C@@H](OC)[C@H](C)CN(CC2CC2)[C@H](C)CO3)c1,·,·,·,·,·,10.9
CCCNC(=O)N(C)C[C@@H]1Oc2ncc(C#CC3(O)CCCC3)cc2C(=O)N([C@H](C)CO)C[C@@H]1C,·,·,·,·,·,14.9
CC(C)c1cn(CC[C@H]2CC[C@H](NC(=O)C3CCOCC3)[C@@H](CO)O2)nn1,·,·,·,·,·,-4.7
CNc1nc(N/N=C/c2cc3c(cc2[N+](=O)[O-])OCO3)nc(Nc2ccccc2)n1,98.1*,15.7,-4.2,5.1,38.0,59.8
C[C@H](CO)N1C[C@H](C)[C@@H](CN(C)S(=O)(=O)c2ccc(F)cc2)Oc2ccc(NS(C)(=O)=O)cc2CC1=O,·,·,·,·,·,-29.2
COC(=O)c1c(NC(=O)c2ccccc2)sc2c1CC(C)(C)OC2,-1.9,-20.0,79.8*,-33.3,-9.3,·
